# Values joined by “and” are separate entries in the source; they are usually repeats but may differ in a detail not shown here. Identical values can stand only once. Active and inactive are the calls of the source. Unless noted, how the calls were made is not given here.
# Columns and labels:
# [1] = test system: XIP peptide (Xip251-270) binding; experiment: XIP fragment 251-270 binding compounds – biochemical, small-molecule microarray, fluorescence 635/667 nm, 0.1 µg/mL protein, primary screen (AID 1182); conditions: fluorescent protein binding, 635 nm, higher = more signal, called active from +8 up or from −8 down
# XIP peptide (Xip251-270) = experiment: compounds binding XIP fragment 251-270 – biochemical, small-molecule microarray, fluorescence 635/667 nm, 0.5 µg/mL protein, primary screen (AID 1183); conditions: fluorescence 635 nm, higher = more signal
# [2] = blood-stage malaria parasite viability loss – strain 3D7, DAPI fluorescence, 100 nL, primary screen (AID 1184);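 further: parasites grown inside human red blood cells in medium with human serum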; conditions: P. falciparum 3D7 growth, 3 d, higher = more signal
# [3] = biological target: Homeobox protein Hox-A13 (Mus musculus) (UniProt Q62424); experiment: disruptors of Hoxa13 oligonucleotide interaction – biochemical, fluorescence polarization, labeled oligonucleotide, primary screen (AID 1185); conditions: Hoxa13:DNA binding, 15 min, higher = more signal, called active from +8 up or from −8 down
# Chain of Homeobox protein Hox-A13 (Mus musculus) (Q62424 whole entry, looked up): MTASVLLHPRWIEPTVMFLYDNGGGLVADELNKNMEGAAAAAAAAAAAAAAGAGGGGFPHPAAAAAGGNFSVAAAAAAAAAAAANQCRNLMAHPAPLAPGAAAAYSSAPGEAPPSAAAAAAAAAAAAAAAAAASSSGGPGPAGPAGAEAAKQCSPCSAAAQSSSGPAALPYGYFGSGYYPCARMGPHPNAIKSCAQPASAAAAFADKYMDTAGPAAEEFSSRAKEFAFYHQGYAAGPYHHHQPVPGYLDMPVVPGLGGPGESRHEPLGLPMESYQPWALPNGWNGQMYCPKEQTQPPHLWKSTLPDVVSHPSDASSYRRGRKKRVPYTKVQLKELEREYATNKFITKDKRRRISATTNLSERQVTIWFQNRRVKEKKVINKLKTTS
# [4] = blockers of DNA damage checkpoint Chk1 activation – imaging, HeLa, hydroxyurea, phospho-Chk1 antibody, percent positive cells, primary screen (AID 1186); conditions: hydroxyurea-induced phospho-Chk1 immunofluorescence imaging, higher = more signal
# [5] = blockers of DNA damage checkpoint Chk1 activation – imaging, HeLa, hydroxyurea, phospho-Chk1 nuclear intensity, primary screen (AID 1187); conditions: hydroxyurea-induced phospho-Chk1 immunofluorescence imaging, higher = more signal
Structure (SMILES),composite z-score [1],composite z-score (XIP peptide (Xip251-270)),z-score [2],z-score [3],z-score [4],z-score [5]
C=CCN(C(=O)C1N(c2ccc(CCO)cc2)C(=O)C2C(C(=O)O)C3C=CC21O3)c1ccc(OC)cc1 (centres undefined),0.777 (inactive) and -0.925 (inactive),0.936 and -0.824,-1.09 and -0.417,-1.87 (inactive) and -0.733 (inactive),-0.265 (inactive) and -0.271 (inactive),-0.268 (inactive) and -0.384 (inactive)
C=CCN(CCCCC)C(=O)C1N(c2ccc(CCO)cc2)C(=O)C2C(C(=O)O)C3C=CC21O3 (centres undefined),-0.53 (inactive) and -0.482 (inactive),0.668 and 0.706,0.062 and -0.336,-2.29 (inactive) and -2.06 (inactive),-0.0956 (inactive) and 0.477 (inactive),0.0364 (inactive) and 0.181 (inactive)
COC(=O)[C@@]1(Cc2ccc(F)cc2)[C@H]2c3cc(C(=O)N4CCCC4)n(Cc4c(CO)[nH]cc(C)c4=O)c3C[C@H]2CN1C(=O)c1ccccc1,1.1 (inactive) and 0.516 (inactive),-0.307 and 0.761,-1.4 and -1.6,-5.99 (inactive) and -5.23 (inactive),0.113 (inactive) and 0.998 (inactive),0.0243 (inactive) and 0.533 (inactive)
C[N+](C)(C)CCCCCCNC(=O)[C@@H]1C[C@@H]2C(=O)N[C@@H](CCCC[N+](C)(C)C)C(=O)N2[C@@H]1c1ccc(O)cc1,0.134 (inactive) and 0.316 (inactive),0.907 and 0.898,0.202 and -0.0272,-0.929 (inactive) and -2.3 (inactive),0.556 (inactive) and 0.31 (inactive),0.424 (inactive) and 0.327 (inactive)
C=CCN(Cc1ccccc1)C(=O)C(c1cccs1)N(C(=O)/C=C\C(=O)O)c1ccc(CCO)cc1 (centres undefined),-0.37 (inactive) and 0.164 (inactive),-0.468 and 0.61,-0.0763 and 0.331,0.603 (inactive) and 0.423 (inactive),0.141 (inactive) and 0.581 (inactive),0.404 (inactive) and 0.592 (inactive)
CN1C(=O)C2CC=C([C@H]3Oc4ccccc4S(=O)(=O)N4CCC[C@@H]34)CC2C1=O (some centres undefined),-0.0989 (inactive) and 0.181 (inactive),-0.128 and -1.09,-0.292 and -0.542,-2 (inactive) and -1.92 (inactive),0.0695 (inactive) and 0.549 (inactive),-0.12 (inactive) and 0.575 (inactive)
COC(=O)[C@@]1(Cc2ccccc2)[C@H]2c3cc(C(=O)N(C)C)n(C[C@H](O)CO)c3C[C@H]2CN1C(=O)c1ccccc1,0.386 (inactive) and -0.28 (inactive),-0.0997 and 0.84,-0.894 and -0.297,-2.22 (inactive) and -4.41 (inactive),-0.601 (inactive) and 1.42 (inactive),-0.292 (inactive) and 1.06 (inactive)
C=CCN(Cc1ccccc1)C(=O)C1N(c2ccc(CCO)cc2)C(=O)C2C(C(=O)O)C3C=CC21O3 (centres undefined),0.224 (inactive) and -0.96 (inactive),-0.726 and 0.918,-1.34 and -0.544,-0.61 (inactive) and -2.5 (inactive),0.127 (inactive) and -0.193 (inactive),-0.0077 (inactive) and -0.58 (inactive)
C=CCN(C(=O)C(c1cccs1)N(CCOCCO)C(=O)/C=C\C(=O)O)c1ccc(OC)cc1 (centres undefined),-0.0498 (inactive) and -0.363 (inactive),-0.371 and -1.72,-0.305 and 0.0058,1.69 (inactive) and 0.807 (inactive),-1.69 (inactive) and -0.75 (inactive),-0.197 (inactive) and -0.573 (inactive)
O=C1NC(=O)C2C1C=CC(C(O)c1ccc([N+](=O)[O-])cc1)N2Nc1ccc(Cl)cc1Cl (centres undefined),0.376 (inactive) and 0.385 (inactive),0.762 and 0.163,0.698 and 0.664,-5.8 (inactive),-0.85 (inactive) and -0.665 (inactive),-1.15 (inactive) and -0.297 (inactive)
C=C[C@@H](C)[C@@H](O)c1ccc(OCCO)cc1,-0.704 (inactive) and -0.999 (inactive),-0.664 and 0.0227,-0.892 and 0.0904,-0.592 (inactive) and -0.123 (inactive),1.19 (inactive) and -0.153 (inactive),1.48 (inactive) and 0.641 (inactive)
C=CCN(C(=O)C1N(c2c(Cl)cccc2CO)C(=O)C2C(C(=O)O)C3C=CC21O3)C(C)(C)C (centres undefined),0.13 (inactive) and -0.96 (inactive),0.106 and -0.591,-1.76 and 0.0813,-1.56 (inactive) and 0.87 (inactive),-0.198 (inactive) and -0.391 (inactive),0.0398 (inactive) and 1.14 (inactive)
C=CCN(CCCCC)C(=O)C1N(c2c(Cl)cccc2CO)C(=O)C2C(C(=O)O)C3C=CC21O3 (centres undefined),-0.421 (inactive) and -0.228 (inactive),-0.416 and -1.42,-1.2 and -1.04,-2.42 (inactive) and -0.615 (inactive),-0.672 (inactive) and 0.433 (inactive),-0.669 (inactive) and 0.367 (inactive)
C=C[C@H](C)[C@@H](O)c1ccc(OCCO)cc1,-0.301 (inactive) and -0.375 (inactive),0.112 and 0.861,0.394 and 0.709,-1.51 (inactive) and -0.976 (inactive),0.845 (inactive) and -1.4 (inactive),0.121 (inactive) and -0.859 (inactive)
CCOC(=O)C[C@H]1[C@H](OC(=O)c2ccccc2-c2ccccc2)[C@@H](NC(=O)Cc2ccc(OC)cc2)c2cc(OCCCO)ccc2N1C(=O)c1ccc2ccccc2n1,-0.432 (inactive) and 0.387 (inactive),-0.398 and 0.0791,-0.543 and -0.616,-1.67 (inactive) and -0.554 (inactive),-0.015 (inactive) and -0.308 (inactive),0.0414 (inactive) and -0.162 (inactive)
C=CC[C@@H](O)c1ccc(O)c2ccccc12,2.01 (inactive) and 0.431 (inactive),0.703 and 0.802,-0.401 and 0.619,-2.24 (inactive),0.024 (inactive) and 0.26 (inactive),0.515 (inactive) and 0.183 (inactive)
CCOC(=O)c1ccc(NC(=O)O[C@H]2[C@H](OC(=O)Nc3ccccc3)[C@H](OC(=O)Nc3ccccc3)[C@@H](OC)O[C@@H]2CO)cc1,0.706 (inactive) and 1.24 (inactive),0.844 and 0.901,-2.51 and -2.22,-1.14 (inactive) and -4.8 (inactive),0.143 (inactive) and 0.494 (inactive),0.337 (inactive) and 0.629 (inactive)
C=CCN(Cc1ccccc1)C(=O)C(c1cccs1)N(C(=O)/C=C\C(=O)O)c1c(Cl)cccc1CO (centres undefined),-0.422 (inactive) and -0.522 (inactive),-0.367 and -1.55,-0.82 and -0.106,1.14 (inactive) and 0.425 (inactive),-0.347 (inactive) and 0.628 (inactive),0.0032 (inactive) and 0.521 (inactive)
C=CCN(CCCCC)C(=O)C1N(CCCCCCO)C(=O)C2C(C(=O)O)C3C=CC21O3 (centres undefined),0.0579 (inactive) and 0.042 (inactive),0.69 and 0.714,2.33 and 1.76,-1.18 (inactive) and -1.07 (inactive),0.99 (inactive) and 1.26 (inactive),0.616 (inactive) and 0.8 (inactive)

# Reference: PubChem BioAssay
